The record followed here is PubChem BioAssay (NCATS).

In test [1] the target is Lysosomal acid glucosylceramidase (Homo sapiens) (UniProt P04062). Briefly: Glucocerebrosidase-p2 (AID 348; in the data active = potency below about 10 µM; note: potency is the fitted concentration of half-maximal effect). The note with it: purified GBA, blue fluorogenic substrate, 40 min. An outline of the steps:
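Normal human glucocerebrosidase (0.2 nM) with blue fluorogenic substrate (80 uM final) in citrate/phosphate pH 5.9 with 10mM sodium taurocholate, 0.01% tween-20; 40 min RT, NaOH/glycine stop; fluorescence Ex 365/Em 440; AC50 from a titration from 0.6 nM upwards.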

Test [2] is described as follows: AP1 Signaling Pathway (AID 357).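 Note: ME-180 reporter cells stimulated with EGF at its EC50 level; % is set by controls: 0 for no effect and ±100 for the full control effect.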 The note with it: ME-180 AP-1-bla reporter, EGF-induced, beta-lactamase ratio, 5 h; at 7.69 µM (top of the series) unless noted. In short, it runs like this:
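In this screen, ME-180 cells in Opti-MEM with 0.5% dialyzed FBS received EC50 EGF and compound titrations for 5 h. AP-1 reporter beta-lactamase was detected via CCF4 ratio, giving AC50 for positive and negative modulators.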

The target of test [3] is Cytochrome P450 1A2 (Homo sapiens) (UniProt P05177). Kind of test: p450-cyp1a2 (AID 410; calls by dose curve;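 note: -100% = full effect of reference inhibitor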). The note with it: recombinant CYP1A2, luciferin-ME demethylation, luminescence; series mostly up to 57 µM. An outline of the steps:
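20nM CYP1A2, 100uM Luciferin-ME (=Km), 100mM KPO4; cpd 10 min RT; +NADPH regen, 60 min RT; stop/detect 20 min; luminescence. Normalized to furafylline 57 uM = full inhibition.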

The nature of test [4]: NFAT Signaling Pathway (AID 444).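 Note: carbachol stimulus at about its EC50 of 1 µM final; % is set by controls: 0 for no effect and ±100 for the full control effect.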 The note with it: Jurkat NFAT-bla M1, carbachol, beta-lactamase ratio, 5 h; at 7.69 µM (top of the series) unless noted. In short, it runs like this:
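Jurkat cells with NFAT-driven β-lactamase reporter and co-expressed M1 receptor, stimulated with carbachol (final 1 uM, ~EC50), compound titration, 5 h at 37 °C. CCF4 loaded 1 h at RT; 460/530 nm ratio gave %activity and AC50.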

For test [5], the target named is Glucocorticoid receptor (Homo sapiens) (UniProt P04150). Kind of test: GR-EFC Redistribution (AID 451; calls by dose curve; note: potency is the fitted concentration of half-maximal effect). The note with it: CHO-K1 GR-EFC translocation, beta-gal luminescence, 2 h. In short, it runs like this:
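CHO-K1 cells expressing nuclear EA and GR-ED fragments of b-gal; compounds titrated up to 46 uM final, 2 h at 37 C. GR nuclear translocation read as complemented b-gal luminescence after 1 h RT detection.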

Test [6] has as its target Mitogen-activated protein kinase 10 (Mus musculus) (UniProt Q61831). Kind of test: JNK3 AlphaScreen Assay (AID 530).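 Note: kinase came from lysate of stimulated human HepG2 cells; signal reports phosphorylation of biotinylated GST-cJun 1-79 at Ser73 with 10 µM ATP; % is set by controls: 0 for no effect and ±100 for the full control effect.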 The note with it: JNK3 lysate, c-Jun phosphorylation; series mostly up to 57.1 µM. In short, it runs like this: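 HepG2 lysate (IL-1b/TNFa pre-activated) + biotin-GST-cJun 1-79 + anti-pSer73 cJun; cpd titration, 15 min RT; ATP 10 uM start; Tris pH 7.6, MgCl2, DTT, vanadate; beads in EDTA buffer; AlphaScreen.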
Background: Alpha assays give light when donor and acceptor beads are brought close together.

Test [7] deals with 3',5'-cyclic-AMP phosphodiesterase 4B (Homo sapiens) (UniProt Q07343). Briefly: qHTS Assay for Inhibitors of PDE-IV (AID 607; active = well fitted activation curve with a large enough effect in the main read-out, with a control signal flat, not every such curve was filed as active; note: % of control where 0% means no effect). The note with it: HEK293 ACTOne CNG channel cells, membrane potential fluorescence; series mostly up to 22.9 µM. In short, it runs like this:
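The readout is membrane depolarisation from a cAMP-sensing CNG channel, detected with a potential dye at ex 535/em 590. Cells were HEK293-derived (endogenous PDE-IV) at 1000 cells/well, titrated up to 22.9 uM final.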
A general note: Quantitative high-throughput screening tests each substance at several concentrations.

Test [8] can be described thus: qHTS Assay for Lipid Storage Modulators (AID 1519; calls by dose curve). The note with it: Drosophila S3 cells, BODIPY lipid droplet/cell ratio, laser cytometry, cells loaded with oleic acid; for activity change, negative = inhibition: at 57.5 µM (top of the series). An outline of the steps:
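Cells seeded at 5,000 per well were treated with compounds over a concentration series and loaded with oleic acid (400 uM, as added). Lipid droplet fluorescence (488 nm excitation, 500-530 nm channel) was read by laser-scanning cytometry and normalized to 20 uM Triacsin C.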

A short description of test [9]: Primary qHTS for small molecule stabilizers of the endoplasmic reticulum resident proteome: Secreted ER Calcium Modulated Protein (SERCaMP) assay (AID 1508630; active = well fitted curve in the direction sought with a large enough effect; an effect the other way counts as inactive or inconclusive; note: % is set by controls: 0 for no effect and ±100 for the full control effect). The note with it: SH-SY5Y GLuc-SERCaMP (Gaussia luciferase released on ER calcium loss) secretion, thapsigargin, luminescence; series mostly up to 38.4 µM. In short, it runs like this: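 The SH-SY5Y reporter protocol was run at 3 concentrations up to 38.3 uM (primary) or 11 concentrations (follow-up): 16 h compound, 100 nM thapsigargin for 4 h, then extracellular luciferase luminescence.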

Test [10] has as its target Cytochrome P450 3A4 (Homo sapiens) (UniProt P08684). Kind of test: qHTS Assay for Activators of Cytochrome P450 3A4 (AID 885; active = well fitted curve in the direction sought with a large enough effect; an effect the other way counts as inactive or inconclusive; note: nearly all actives have a fitted effect of over 65% in size). The note with it: recombinant CYP3A4, Luciferin-PPXE luminescence, 60 min; series mostly up to 57.1 µM. In short, it runs like this:
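Activators are scored by enhanced luminescence from CYP3A4 conversion of luciferin-PPXE (25uM, equal to KM) to luciferin, after 60 min at RT with an NADPH-regenerating system.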

A short description of test [11]: Stat Signaling Pathway (AID 446). The note with it: ME-180 (cervical carcinoma) SIE beta-lactamase reporter, IL-6 stimulated, 5 h; at 7.69 µM (top of the series) unless noted. An outline of the steps:
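Emission at 460 and 530 nm (excitation 405 nm) reports SIE-controlled beta-lactamase in ME-180 cells. Cells received compound with 40 pM IL-6 for 5 hrs at 37 C; data scaled between 300 pM IL-6 and 125 nM JAK-inhibitor controls.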

Test [12] has as its target Cytochrome P450 2D6 (Homo sapiens) (UniProt P10635). Kind of test: qHTS Assay for Inhibitors and Substrates of Cytochrome P450 2D6 (AID 891; active = well fitted curve in the direction sought with a large enough effect; an effect the other way counts as inactive or inconclusive; note: potency is the fitted concentration of half-maximal effect; nearly all actives have a fitted effect of over 60% in size). The note with it: recombinant CYP2D6, luciferin-ME EGE luminescence; series mostly up to 57.1 µM. In short, it runs like this:
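Luminescent read-out of luciferin formed by 5 nM human CYP2D6 demethylating 30 uM Luciferin-ME EGE (Km level) over 60 min at room temperature after NADPH regeneration addition. Data normalized to full inhibition by 1.43 uM quinidine.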

The nature of test [13]: Confirmation and Secondary Assay for Modulators of Hemoglobin Beta Chain Splicing at IVS2 654 locus (AID 910; active = well fitted curve in the direction sought with a large enough effect; an effect the other way counts as inactive or inconclusive;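 note: HeLa cells stably carrying EGFP split by mutant beta-globin IVS2-654 intron; % of control where 0% means no effect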). The note with it: HeLa EGFP-654 splicing reporter, GFP fluorescence, 48 h; series mostly up to 38.3 µM. An outline of the steps: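 HeLa cells stably expressing EGFP interrupted by β-globin IVS2-654 intron, seeded overnight in Opti-MEM/2% FCS, then treated 2 days at 37 °C. Restored splicing read as total peak GFP intensity per well by laser scanning cytometry (488 nm excitation, 500–520 nm emission); 500 nM antisense PNA as control.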

Test [14] is described as follows: Confirmation and Secondary Assay for Modulators of Hemoglobin Beta Chain Splicing at IVS2 705 locus (AID 930; active = well fitted curve in the direction sought with a large enough effect; an effect the other way counts as inactive or inconclusive;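 note: HeLa cells stably expressing the EGFP-705 splicing reporter; GFP fluorescence per well restored by corrected splicing of the IVS2-705 intron in EGFP; % of control where 0% means no effect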). The note with it: HeLa EGFP-705 splicing reporter, GFP fluorescence, 48 h; series mostly up to 38.3 µM. An outline of the steps:
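HeLa IVS2-705 EGFP reporter cells, 500/well, compound 2 d at 37C; correct splicing yields fluorescent EGFP. Control: 500 nM antisense PNA. Read-out: total peak GFP intensity.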

In test [15] the target is Ubiquitin carboxyl-terminal hydrolase 1 (Homo sapiens) (UniProt O94782). Briefly: Inhibitors of USP1/UAF1: Pilot qHTS (AID 504865; active = well fitted curve in the direction sought with a large enough effect; an effect the other way counts as inactive or inconclusive; note: nearly all actives have a fitted effect of over 35% in size; note: potency is the fitted concentration of half-maximal effect). The note with it: purified USP1/UAF1, Ub-rhodamine cleavage fluorescence; series mostly up to 54.9 µM. In short, it runs like this:
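1nM USP1/UAF1 + cpd, 15 min RT; start w/ Ub-Rho 150nM final; kinetic FL 480/540 nm, 6 reads q60 s. Buffer 50mM HEPES pH 7.8, 0.5mM EDTA, 1mM TCEP, 0.01% Tween-20, 0.1 mg/ml BSA.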

The target of test [16] is Glucocorticoid receptor (Homo sapiens) (UniProt P04150). Briefly: GR-GFP Redistribution (AID 450;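 active = compounds whose dose series gives a full or clear partial fitted curve of increased nuclear translocation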; note: potency is the fitted concentration of half-maximal effect). The note with it: U2OS GR-GFP nuclear translocation, laser cytometry, 2 h.
Setting [17] is: measured here: cell count channel max response.
[18] abbreviates: measured here: lipid channel max response.

Inconclusive results are not listed. Activity calls are given as the source filed them. Unless noted, calls come from the whole dose curve; as a rule, active = well fitted curve in either direction with a large enough effect (not every such curve was filed as active); inconclusive = small, poorly fitted or top-dose-only effect, or another doubt; inactive = flat fitted curve, though single readings scatter.

Chain of Glucocorticoid receptor (Homo sapiens) (P04150 whole entry, looked up, the tested form may be a part): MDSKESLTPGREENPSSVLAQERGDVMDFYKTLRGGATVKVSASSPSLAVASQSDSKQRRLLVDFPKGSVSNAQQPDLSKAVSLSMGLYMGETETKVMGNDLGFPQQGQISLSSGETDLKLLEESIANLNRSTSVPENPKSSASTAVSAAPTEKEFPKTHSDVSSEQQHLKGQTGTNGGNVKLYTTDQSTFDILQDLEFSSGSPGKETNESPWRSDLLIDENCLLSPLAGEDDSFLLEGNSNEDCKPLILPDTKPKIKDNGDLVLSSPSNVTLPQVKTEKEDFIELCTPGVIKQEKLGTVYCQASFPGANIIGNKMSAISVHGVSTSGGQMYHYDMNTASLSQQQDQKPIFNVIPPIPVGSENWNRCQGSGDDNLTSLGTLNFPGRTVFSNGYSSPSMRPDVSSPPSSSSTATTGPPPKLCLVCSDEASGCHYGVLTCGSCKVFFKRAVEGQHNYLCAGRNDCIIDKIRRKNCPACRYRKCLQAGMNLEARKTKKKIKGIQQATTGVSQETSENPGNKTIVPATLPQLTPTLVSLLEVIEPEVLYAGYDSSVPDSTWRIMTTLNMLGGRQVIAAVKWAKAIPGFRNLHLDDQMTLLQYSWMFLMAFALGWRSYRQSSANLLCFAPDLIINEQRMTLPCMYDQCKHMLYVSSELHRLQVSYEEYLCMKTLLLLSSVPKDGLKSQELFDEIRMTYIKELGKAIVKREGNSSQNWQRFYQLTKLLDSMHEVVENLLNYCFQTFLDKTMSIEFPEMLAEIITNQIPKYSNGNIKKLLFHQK
Chain of 3',5'-cyclic-AMP phosphodiesterase 4B (Homo sapiens) (Q07343 whole entry, looked up): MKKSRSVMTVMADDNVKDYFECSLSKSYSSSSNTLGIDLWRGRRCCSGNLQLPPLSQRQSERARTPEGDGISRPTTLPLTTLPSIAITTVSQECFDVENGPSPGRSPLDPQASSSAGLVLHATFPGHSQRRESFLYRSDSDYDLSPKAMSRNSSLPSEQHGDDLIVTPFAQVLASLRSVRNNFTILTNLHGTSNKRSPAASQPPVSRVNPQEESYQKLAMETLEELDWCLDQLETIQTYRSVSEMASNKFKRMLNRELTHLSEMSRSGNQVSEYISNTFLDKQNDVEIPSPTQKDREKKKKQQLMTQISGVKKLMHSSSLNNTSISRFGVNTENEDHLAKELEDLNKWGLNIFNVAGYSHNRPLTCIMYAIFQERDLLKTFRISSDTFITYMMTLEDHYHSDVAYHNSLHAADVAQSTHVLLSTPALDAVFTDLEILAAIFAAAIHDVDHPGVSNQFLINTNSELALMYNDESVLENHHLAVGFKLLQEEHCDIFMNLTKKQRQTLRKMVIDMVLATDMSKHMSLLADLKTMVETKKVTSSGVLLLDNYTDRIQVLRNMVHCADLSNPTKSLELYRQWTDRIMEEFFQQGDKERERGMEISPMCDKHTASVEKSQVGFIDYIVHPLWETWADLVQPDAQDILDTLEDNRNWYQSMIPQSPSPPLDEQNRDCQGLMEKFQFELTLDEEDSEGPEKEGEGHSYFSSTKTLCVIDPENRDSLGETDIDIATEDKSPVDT
Chain of Lysosomal acid glucosylceramidase (Homo sapiens) (P04062 whole entry, looked up): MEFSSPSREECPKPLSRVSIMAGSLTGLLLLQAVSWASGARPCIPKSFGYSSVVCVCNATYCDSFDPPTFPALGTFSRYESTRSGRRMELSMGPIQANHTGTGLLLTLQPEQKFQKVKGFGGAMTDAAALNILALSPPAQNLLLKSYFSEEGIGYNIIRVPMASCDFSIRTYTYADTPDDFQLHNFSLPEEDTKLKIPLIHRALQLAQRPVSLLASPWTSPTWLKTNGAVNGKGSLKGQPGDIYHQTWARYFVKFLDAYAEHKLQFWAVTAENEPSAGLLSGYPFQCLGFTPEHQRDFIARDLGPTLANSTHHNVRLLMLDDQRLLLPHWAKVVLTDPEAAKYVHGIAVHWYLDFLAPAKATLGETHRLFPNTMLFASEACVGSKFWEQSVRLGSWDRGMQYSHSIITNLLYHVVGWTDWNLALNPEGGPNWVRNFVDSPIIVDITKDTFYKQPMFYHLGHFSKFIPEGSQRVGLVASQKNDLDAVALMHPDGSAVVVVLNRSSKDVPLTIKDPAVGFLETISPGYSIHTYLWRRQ
Chain of Cytochrome P450 3A4 (Homo sapiens) (P08684 whole entry, looked up): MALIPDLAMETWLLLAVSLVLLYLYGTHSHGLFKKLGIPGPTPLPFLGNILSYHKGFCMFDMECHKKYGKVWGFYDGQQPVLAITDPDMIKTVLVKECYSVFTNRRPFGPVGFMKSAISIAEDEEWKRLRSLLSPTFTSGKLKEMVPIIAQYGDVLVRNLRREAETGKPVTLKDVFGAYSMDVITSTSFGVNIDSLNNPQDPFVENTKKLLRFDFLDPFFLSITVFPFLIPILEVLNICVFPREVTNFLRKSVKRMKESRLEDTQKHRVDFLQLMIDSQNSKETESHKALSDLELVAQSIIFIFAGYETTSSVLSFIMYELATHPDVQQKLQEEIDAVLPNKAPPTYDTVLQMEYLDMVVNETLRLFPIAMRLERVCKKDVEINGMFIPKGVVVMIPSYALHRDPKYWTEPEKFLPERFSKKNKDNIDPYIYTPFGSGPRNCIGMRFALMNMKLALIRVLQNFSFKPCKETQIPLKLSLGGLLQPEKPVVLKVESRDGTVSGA
Chain of Ubiquitin carboxyl-terminal hydrolase 1 (Homo sapiens) (O94782 whole entry, looked up): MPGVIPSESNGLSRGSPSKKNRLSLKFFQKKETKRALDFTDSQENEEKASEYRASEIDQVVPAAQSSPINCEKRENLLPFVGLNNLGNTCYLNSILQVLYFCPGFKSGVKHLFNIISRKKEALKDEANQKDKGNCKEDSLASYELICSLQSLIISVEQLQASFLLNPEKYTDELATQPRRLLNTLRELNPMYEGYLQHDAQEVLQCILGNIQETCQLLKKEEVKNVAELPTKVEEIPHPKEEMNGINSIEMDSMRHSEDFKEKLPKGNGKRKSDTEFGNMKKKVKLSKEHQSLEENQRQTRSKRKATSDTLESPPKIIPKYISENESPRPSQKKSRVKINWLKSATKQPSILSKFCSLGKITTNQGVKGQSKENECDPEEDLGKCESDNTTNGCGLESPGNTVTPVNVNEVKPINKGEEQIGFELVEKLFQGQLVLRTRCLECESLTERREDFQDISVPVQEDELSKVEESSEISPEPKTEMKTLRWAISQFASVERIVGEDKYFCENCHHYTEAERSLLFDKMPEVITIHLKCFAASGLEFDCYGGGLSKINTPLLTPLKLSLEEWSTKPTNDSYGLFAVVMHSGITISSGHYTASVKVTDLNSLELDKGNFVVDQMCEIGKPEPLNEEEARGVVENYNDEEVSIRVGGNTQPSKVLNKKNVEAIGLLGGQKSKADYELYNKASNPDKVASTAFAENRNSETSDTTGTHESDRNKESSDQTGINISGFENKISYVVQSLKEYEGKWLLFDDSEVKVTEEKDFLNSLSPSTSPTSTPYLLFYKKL
Chain of Cytochrome P450 1A2 (Homo sapiens) (P05177 whole entry, looked up): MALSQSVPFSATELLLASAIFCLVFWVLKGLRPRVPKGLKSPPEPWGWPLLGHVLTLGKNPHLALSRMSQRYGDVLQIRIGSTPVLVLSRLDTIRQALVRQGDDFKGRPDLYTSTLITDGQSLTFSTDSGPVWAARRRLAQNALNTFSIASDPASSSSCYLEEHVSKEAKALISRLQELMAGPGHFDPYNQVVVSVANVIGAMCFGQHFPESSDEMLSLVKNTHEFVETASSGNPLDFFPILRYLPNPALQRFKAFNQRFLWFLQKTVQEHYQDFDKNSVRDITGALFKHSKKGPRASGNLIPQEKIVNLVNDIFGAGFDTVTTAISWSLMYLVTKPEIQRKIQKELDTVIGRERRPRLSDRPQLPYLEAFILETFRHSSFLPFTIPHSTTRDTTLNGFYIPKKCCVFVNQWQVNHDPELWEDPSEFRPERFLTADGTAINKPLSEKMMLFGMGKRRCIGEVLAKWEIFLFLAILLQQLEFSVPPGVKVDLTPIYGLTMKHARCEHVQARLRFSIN
Chain of Cytochrome P450 2D6 (Homo sapiens) (P10635 whole entry, looked up): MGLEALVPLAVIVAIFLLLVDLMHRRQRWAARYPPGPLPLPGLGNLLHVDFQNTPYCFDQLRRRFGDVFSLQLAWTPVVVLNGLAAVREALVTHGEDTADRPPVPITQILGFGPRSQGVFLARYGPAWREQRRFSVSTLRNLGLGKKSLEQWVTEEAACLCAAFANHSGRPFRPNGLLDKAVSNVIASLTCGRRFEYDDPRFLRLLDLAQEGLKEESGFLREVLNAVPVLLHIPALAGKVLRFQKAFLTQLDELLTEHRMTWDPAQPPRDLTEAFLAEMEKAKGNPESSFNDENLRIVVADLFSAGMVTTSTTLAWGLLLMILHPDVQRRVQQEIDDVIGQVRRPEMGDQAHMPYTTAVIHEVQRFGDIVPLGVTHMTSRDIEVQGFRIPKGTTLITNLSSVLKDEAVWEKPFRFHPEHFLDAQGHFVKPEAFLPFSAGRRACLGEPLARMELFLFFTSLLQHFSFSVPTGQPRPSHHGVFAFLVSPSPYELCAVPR

`CC(=O)N1CCC2(CCN(Cc3nccs3)CC2)CC1`: the Potency was > 11.4 µM (inactive) in test [1] and > 46 µM (inactive) in test [5]. In addition, the activity change, negative = inhibition in test [2] was 3.58% (inactive); in test [4], -2.08% (inactive); in test [8], -0.294% (inactive). In addition, the Potency entry in [3], in [7] and in test [9] was “inactive” throughout. For the same molecule, the result in test [6] was inactive. Further, the max response in test [8] (setting [17]) worked out at 3.24%; in test [8] (setting [18]), 5.77%.
For the molecule `COc1ccc(C(=O)N2CCC3(CC2)CN(C(=O)Nc2cccc(C#N)c2)C3)cc1`, the figures for the Potency in [1] and in test [5] were > 11.4 µM (inactive) and > 46 µM (inactive), respectively. For the same molecule, the activity change, negative = inhibition in test [2] is -3.72% (inactive); in [4] it was 16.2% (inactive); in test [8] it was 6.5% (inactive). For the same molecule, the Potency result in test [3], in test [7], in test [10] and in test [9] was “inactive” throughout. In addition, the result in test [6] was inactive. Also, the max response worked out at 13.9% in [8] (setting [17]) and 18.3% in test [8] (setting [18]).
Turning to `CC(C)NC(=O)N1CC2(CCN(C(=O)c3ccncc3)CC2)C1`, in test [1], the Potency was > 11.4 µM (inactive). Further, the activity change, negative = inhibition in [2] was 13% (inactive); in test [4], 10.6% (inactive); in test [8] it was -0.244% (inactive). Also, the activity, negative = inhibition in [11] was 7.63% (inactive). The molecule was called inactive in [6]. Besides, the Potency result in test [7], in [10] and in [9] was “inactive” in each case. Besides, the max response turned out to be 11.6% in test [8] (setting [17]) and 15.6% in test [8] (setting [18]).
Turning to `COCC(=O)N1CCC[C@@]2(CCN(Cc3ccccc3OC)C2)C1`, the results for the Potency in test [1], in test [5] and in [12] were > 11.4 µM (inactive), > 46 µM (inactive) and 6.31 µM (active), respectively. Moreover, the activity change, negative = inhibition in test [2] is -5.37% (inactive); in [4], 7.38% (inactive); in test [8] it was 3.26% (inactive). In addition, the activity, negative = inhibition in test [11] is -1.88% (inactive). Moreover, the molecule was called inactive in [6]. For the same molecule, the Potency result in test [7] and in test [9] was “inactive” throughout. Besides, the max response worked out at 0.0589% in test [8] (setting [17]) and 5.61% in test [8] (setting [18]).
For `Cn1cccc1C(=O)N1CCC[C@@]2(CCN(Cc3cc(C(F)(F)F)cc(C(F)(F)F)c3)C2)C1`, the Potency is > 11.4 µM (inactive) in test [1] and 3.98 µM (active) in [12]. Besides, the activity change, negative = inhibition in test [2] was 8.92% (inactive); in test [4], 7.04% (inactive); in test [8], -3.99% (inactive). Besides, in [6], the molecule was called inactive. For the same molecule, the Potency result in test [7], in [10] and in test [9] was “inactive” throughout. Besides, the max response was -0.0419% in test [8] (setting [17]) and -1.35% in test [8] (setting [18]).
For `O=C(c1ccco1)N1CCC2(CC1)CCN(c1ncccn1)CC2`, the Potency is > 11.4 µM (inactive) in [1] and > 46 µM (inactive) in test [5]. In addition, the activity change, negative = inhibition in test [2] is -7.74% (inactive); in test [4] it was -8.3% (inactive); in [8] it was 5.72% (inactive). Besides, the activity, negative = inhibition in test [11] is -7.06% (inactive). Further, the molecule was called inactive in test [6]. For the same molecule, the Potency result in test [7] and in test [9] was “inactive” throughout. The max response in test [8] (setting [17]) turned out to be 9.29%; in test [8] (setting [18]), 18.4%.
`CC(C)=CCC1=C(O)c2ccccc2C(=O)C1=O`: the molecule was classed as inactive in test [13] and in test [14]. The activity change, negative = inhibition in test [8] is -0.846% (inactive). The max response in test [8] (setting [17]) is -0.752%; in test [8] (setting [18]) it was 0.642%. Besides, the Potency in test [15] is 35.5 µM (active). Besides, the Potency result in [9] was “inactive”.
Consider `CS(=O)(=O)Nc1cccc(-c2nccc(NCc3ccccc3)n2)c1`, for which the Potency in test [1] was > 11.4 µM (inactive); in test [16], > 46 µM (inactive); in test [5] it was > 46 µM (inactive). For the same molecule, the figures for the activity change, negative = inhibition in test [2], in test [4] and in test [8] were -20% (inactive), -4.2% (inactive) and 6.93% (inactive), respectively. Further, the activity, negative = inhibition in test [11] was -11.8% (inactive). Moreover, the call in test [6], in test [13] and in [14] was inactive. In addition, the Potency entry in test [7], in test [15] and in test [9] was “inactive” throughout. Further, the max response in test [8] (setting [17]) is -0.959%; in [8] (setting [18]), 4.33%.
